# Over roughly 59,000 sequences, the read-out has its median near -0.00055; the lowest 2% begin near -2. Only a selection was taken, and the lowest values are over-represented in it overall.
# Test: Identification of proteins required for the processing of the EWS-FLI1 nascent transcript;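 further: robust z of luciferase light less the median z of siRNAs with the same seed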
# Conditions: TC32 Ewing sarcoma NR0B1-luc vs CMV-luc (EWS-FLI1 target promoter against control promoter), 48 h; screened at 20 nM (by protocol)
# In short: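 Genome-wide siRNA screen (Ambion v4.1, three siRNAs per gene, 20 nM final, RNAiMax) in Ewing sarcoma TC32 cells carrying NR0B1-promoter or CMV-promoter luciferase; OneGlo luciferase read 48 h post-transfection. Data normalized, z-score-MAD transformed and seed-adjusted.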
row,Sequence,seed-corrected z-score
1,UUUGUUACUUUGUCCAUUC against ARMC9,-0.253
2,UUCUUAACAUAGGGCAUGG against RRM2B,-0.284
3,UUGUAUACAAGUGUCCACC against KCTD6,-2.54
4,UUACGCAUAAUUUCCGUCA against VAMP5,-0.171
5,UCAUGUACACUGCUAAUUC against SLC30A10,0.696
6,UUUCUGUCCAGGAAAUCUC against RWDD4,-0.311
7,UAAUAGUCAGGUUCCCUGU against OR6C2,-0.02
8,UUCGUUGCAAAUCCCAUGC against SPTLC2,-3.22
9,AUAGCCUCCAGUCCAAUUG against TM2D3,-2.03
10,UAAUUGAACUGAUCCAGUC against WDR12,-0.242
11,UGUCUAACAAAUGUGGAGC against ZNF548,0.841
12,UCUGGUACUCAGAAGGUCC against COPS5,1.12
13,AUAUUAGCAUUCUUAAUGG against ABCB10,-0.347
14,UAAGGUUCUCCCUCACAGC against JAKMIP2,-0.785
15,UCCUUGGUCACUGUCGCUC against KLF7,-0.201
16,UUUUAUAGAGGGAUAUUCG against NPC2,1.05
17,UCAGCUCGGAUUUCACGGC against SHISA7,0.404
18,UUCUUUGAUAGACUUCACC against FTMT,0.658
19,AACUCUAUCUUGUAAAGGC against ZKSCAN3,0.0258
20,UUUCAUGCGACGGUUUUGG against HOXC4,-0.731
21,UCACUGUCGCCGUCAAAGC against CCKBR,-2.68
22,UCAGGAACACCGAGUACUC against S100A5,-0.776

row,Sequence,seed-corrected z-score
1,AAAAUAGAGGUCACCAUAC against C1orf35,0.456
2,UAAGGGUCAAUGCAGUAGU against ZAR1L,-0.414
3,UCAGUAUGAAGAGCAACAG against MCM2,-0.317
4,UAUCAUCCAAAACUGUAUC against ASNSD1,0.0108
5,AGUCUUAUCAGCACCCUUU against MTPN,-11.9
6,AAUCUUGGUCUUACUGUCC against PKN1,-1.59
7,UUGGGUGCAAGAAUGUCCA against CHTF18,-2.47
8,UCCCGUUCAAUCUCCCACC against RNF113B,-0.595
9,UGCGAAUCUGCUAGGAUGC against GLTSCR1L,0.0332
10,UUCCUUGAUAGGUAUGUAU against LOC388813,-0.0267
11,AAAGGGACACUGAUUCAGU against TRAM1,-2.59
12,UUGUCCUUCAGGAACACCG against EPB41L1,0.385
13,UUGAGGUUACUGGAGCUGC against ZNF683,-0.208
14,UACGCUCCAACCAUCAUAG against KIAA0368,-0.0559
15,UUGGUUAUUCGAAGAGCUG against ME1,-0.246
16,UACAUUGAAGCCUAUGGUU against ARF5,0.767
17,UUACUGACAGUAUUUCACU against C10orf67,-0.0381
18,UCUGGACACGGCUUAUUGC against C17orf58,0.125
19,UUCUGGUAGAUGUGACUGC against ZNF83,-0.405
20,AAUGUUUCAAGAAGCUGCU against MED9,-1.82
21,UCCAAGUUCACGAAGAUUU against MMD,0.344
22,UUGAGAUAGGCUGAGACCU against TMPRSS4,-0.502

row,Sequence,seed-corrected z-score
1,UGAAGGGAUAGUUUCUCUG against FZD10-AS1,-0.829
2,UUUAGAGGCAGGGAGAAGC against MT1XP1,-2.16
3,AUAGGUGAGACGGAGGCUC against VASN,0.00423
4,UGUAUACAAAGAGACAAUC against TAS2R5,0.728
5,UUCUUGGUGUUGUAGAAGG against AGPAT2,0.219
6,UCUGUAGUCAGUUUGGUUG against LDB1,-0.7
7,AAACUUCACUGUUACUUGG against LYSMD1,-0.262
8,AUAACGAUGCUUUAUGUGG against ABHD1,-0.139
9,UUUGUUCCUUUUCGAGUUC against CCDC127,2.99
10,UCUCGAAACACCCUACUCC against MKNK1,0.234
11,UCUAGUAACUCCAUAAGUU against NAA20,0.8
12,UUAGCUGUGAGUGCUUUCC against TNFRSF11A,-2.35
13,UUCCCUUUCACGUCCAUGU against WFIKKN2,-0.0396
14,UAGAUAAUCUUGAACCUUC against UGP2,0.118
15,UAUAUCAUUAAGCAAUGCC against SF3B1,-3.22
16,UUCGGCACCAUUCACAGAG against FAM57A,0.0703
17,AAUGUUAACGAUGAAGAAG against ADRB2,0.292
18,UAAAUAGCAGCAUCUACUC against PPM1E,0.41
19,UGGUUAUUAACCACGAAAC against DACH2,-2.55
20,UUGUGGUAGAUGGGACUGG against DOK3,-3.05
21,UCUUCACGCAGUAUCUUUC against SLC25A13,1.22
22,UCGUUGUUCAAACCAUUCC against ZEB2,-2.94

# Source: PubChem BioAssay AID1159506 (National Center for Advancing Translational Sciences (NCATS), 2015)
